Measured values as given in PubChem BioAssay (Tox21).
Values joined by “and” are separate entries in the source; they are usually repeats but may differ in a detail not shown here. Identical values can stand only once. Results filed as inconclusive are left out. A call without a number means that no potency is given here. A structure can be active in one record and inactive in another. Active and inactive are the calls of the source. Unless noted, the call rests on the fitted dose curve.

What was measured:
[1] = Nuclear factor erythroid 2-related factor 2/antioxidant responsive element (Nrf2/ARE) small molecule agonists: qHTS cell viability counter screen in human keratinocytes (AID 1919968; active means well fitted curve in the direction sought with a large enough effect in the repeat runs; an effect the other way counts as inactive or inconclusive; further: nearly all actives have a fitted effect of over 55% in size); conditions: KeratinoSens HaCaT ARE cells viability, CellTiter-Fluor, 24 h; series mostly up to 92.4 µM
Procedure, shortened: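 Seed 1,500 KeratinoSens cells per well, then incubate 5 h at 37 C/5% CO2. Add compounds in DMSO and incubate 23 h. Add CellTiter-Fluor, wait 1 h and read fluorescence.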

[2] = Nuclear factor erythroid 2-related factor 2/antioxidant responsive element (Nrf2/ARE) small molecule agonists: luciferase reporter gene qHTS assay in human keratinocytes (AID 1919969); conditions: KeratinoSens HaCaT ARE-luciferase, luminescence, 24 h; series mostly up to 92.4 µM; further: nearly all actives have a fitted effect of over 35% in size; further: potency means the concentration at half of the fitted maximal effect
[3] = molecular target: Gonadotropin-releasing hormone receptor (Homo sapiens) (UniProt P30968); assay: Human gonadotropin-releasing hormone receptor (GnRHR) small molecule agonists, calcium flux assay in GnRHR-HEK293 cells (AID 1920063); conditions: calcium flux fluorescence, agonist mode; series mostly up to 57.6 µM; further: nearly all actives have a fitted effect of over 35% in size
Sequence of Gonadotropin-releasing hormone receptor (Homo sapiens) (P30968 whole entry, looked up): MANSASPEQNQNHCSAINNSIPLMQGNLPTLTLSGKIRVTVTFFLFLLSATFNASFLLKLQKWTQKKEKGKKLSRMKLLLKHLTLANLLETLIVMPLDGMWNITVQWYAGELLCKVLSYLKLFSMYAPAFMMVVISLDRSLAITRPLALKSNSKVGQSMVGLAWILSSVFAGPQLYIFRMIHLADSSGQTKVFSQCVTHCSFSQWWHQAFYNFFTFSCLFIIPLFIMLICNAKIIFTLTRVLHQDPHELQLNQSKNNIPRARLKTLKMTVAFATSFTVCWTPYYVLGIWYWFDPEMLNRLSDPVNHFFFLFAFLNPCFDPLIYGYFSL
Procedure, shortened: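 Cells: HEK293 stably expressing human GnRHR. Steps: overnight (18 h) culture, 1 h calcium dye loading at 37 C, compound addition, kinetic fluorescence read at 480/540 nm. Each compound tested at 15 concentrations in triplicate.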

[4] = molecular target: KiSS-1 receptor (Homo sapiens) (UniProt Q969F8); assay: Human kisspeptin (KISS1R) small molecule agonists, calcium flux assay in KISS1R-HEK293 cells (AID 1920064; active means well fitted curve in the direction sought with a large enough effect in the repeat runs; an effect the other way counts as inactive or inconclusive); conditions: KISS1R-HEK293, calcium flux fluorescence, agonist; series mostly up to 76.8 µM
Sequence of KiSS-1 receptor (Homo sapiens) (Q969F8 whole entry, looked up): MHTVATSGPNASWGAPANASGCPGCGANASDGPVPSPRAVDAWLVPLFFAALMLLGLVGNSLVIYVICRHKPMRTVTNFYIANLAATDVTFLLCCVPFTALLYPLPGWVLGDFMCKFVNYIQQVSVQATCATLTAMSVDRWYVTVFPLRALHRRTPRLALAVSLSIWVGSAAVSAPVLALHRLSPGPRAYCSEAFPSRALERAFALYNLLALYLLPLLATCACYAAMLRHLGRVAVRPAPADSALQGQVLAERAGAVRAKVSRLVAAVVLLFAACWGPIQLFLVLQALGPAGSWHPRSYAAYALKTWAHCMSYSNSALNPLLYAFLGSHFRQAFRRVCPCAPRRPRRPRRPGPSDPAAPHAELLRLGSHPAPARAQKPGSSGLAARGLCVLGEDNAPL
Procedure, shortened: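 Cells plated and incubated 18 h; dye added, 1 h at 37 C; compounds in DMSO pinned in; signal read at 480/540 nm every second for 3 min. Each compound tested at 15 concentrations in triplicate.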

[5] = G protein-coupled receptor (GPCR) small molecule agonists, calcium flux assay: HEK293 wild type cell line counter screen (AID 1920065); conditions: HEK293 WT calcium flux, fluorescence, agonist mode; series mostly up to 57.6 µM
Procedure, shortened: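 Counter-screen of the Tox21 10K library for non-specific calcium release: dye-loaded cells received compounds in DMSO and were monitored by kinetic fluorescence (480/540 nm, 3 min). Fifteen concentrations, run in triplicate.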

[6] = p53 small molecule agonists, cell-based qHTS assay with rat liver microsomes: qHTS cell viability counter screen (AID 1963580); conditions: p53RE-bla HCT-116 + rat microsomes, ATP viability, 16 h; series mostly up to 66 µM; further: nearly all actives have a fitted effect of over 45% in size
Procedure, shortened: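 p53RE-bla HCT-116 cells were exposed 16 h at 37 C to compounds with rat liver microsomes (0.5 mg/mL) and NADPH (0.5 mg/mL). Viability was measured in the same wells as ATP content by CellTiter-Glo luminescence.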

[7] = p53 small molecule agonists, cell-based qHTS assay: qHTS cell viability counter screen (AID 1963581); conditions: p53RE-bla HCT-116 viability, ATP luminescence, 16 h; series mostly up to 66 µM; further: nearly all actives have a fitted effect of over 45% in size; further: potency means the concentration at half of the fitted maximal effect
Procedure, shortened: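 Cells: HCT-116 with p53 response element-driven beta-lactamase. Treatment: 16 h, 37 C, compounds in DMSO. Read: CellTiter-Glo luminescence after 30 min RT.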

[8] = p53 small molecule agonists, cell-based qHTS assay (AID 1963582; active means well fitted activation curve with a large enough effect in the signal ratio in the repeat runs, not every such curve was filed as active; the % refers to the signal ratio); conditions: HCT-116 p53RE-bla reporter, beta-lactamase FRET ratio, 16 h; series mostly up to 66 µM
Procedure, shortened: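 Quantitative HTS in p53RE-bla cells: after a 5 h settling period, compounds delivered in DMSO were left on cells for 16 h at 37 C, and reporter induction was measured as fluorescence following 2 h substrate loading.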

[9] = molecular target: 5-hydroxytryptamine receptor 2A (Homo sapiens) (UniProt P28223); assay: 5-hydroxytryptamine receptor 2A (HTR2A) small molecule antagonists, cell-based qHTS assay (AID 1963586); conditions: HTR2A-CHO cells, DOI-induced calcium flux, fluorescence; series mostly up to 61.5 µM; further: nearly all actives have a fitted effect of over 45% in size
Sequence of 5-hydroxytryptamine receptor 2A (Homo sapiens) (P28223 whole entry, looked up): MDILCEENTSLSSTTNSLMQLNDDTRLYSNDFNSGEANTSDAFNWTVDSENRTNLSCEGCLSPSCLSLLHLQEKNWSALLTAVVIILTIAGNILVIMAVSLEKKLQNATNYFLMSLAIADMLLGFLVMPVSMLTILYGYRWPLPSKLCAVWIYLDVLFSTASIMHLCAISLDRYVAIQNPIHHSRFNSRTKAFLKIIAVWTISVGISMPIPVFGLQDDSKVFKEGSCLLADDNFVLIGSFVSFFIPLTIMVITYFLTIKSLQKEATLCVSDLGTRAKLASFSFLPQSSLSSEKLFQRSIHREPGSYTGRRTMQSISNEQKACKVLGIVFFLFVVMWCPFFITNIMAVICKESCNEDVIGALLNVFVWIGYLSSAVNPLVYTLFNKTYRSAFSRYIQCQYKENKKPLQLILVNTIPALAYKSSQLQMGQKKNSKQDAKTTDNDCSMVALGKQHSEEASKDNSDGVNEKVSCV
Procedure, shortened: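 Antagonist-mode intracellular calcium assay: DOI (4 nM) added after 5 min compound pre-incubation at room temperature to dye-loaded HTR2A-CHO cells. Fluorescence followed for 3 min, sampled every second.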

[10] = molecular target: 5-hydroxytryptamine receptor 2A (Homo sapiens) (UniProt P28223); assay: 5-hydroxytryptamine receptor 2A (HTR2A) small molecule agonists, cell-based qHTS assay (AID 1963587); conditions: HTR2A-CHO cells, calcium flux fluorescence, agonist mode; series mostly up to 76.8 µM; further: nearly all actives have a fitted effect of over 30% in size
Procedure, shortened: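 CHO cells stably expressing human HTR2A, plated 18 h, loaded with calcium dye 1 h at 37 C. Agonist mode: compounds added and intracellular calcium fluorescence recorded kinetically for 2 min at 1 sec intervals.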

[11] = molecular target: Muscarinic acetylcholine receptor M1 (Homo sapiens) (UniProt P11229); assay: Cholinergic receptor muscarinic 1 (CHRM1) small molecule antagonists, cell-based qHTS assay (AID 1963588); conditions: CHRM1-CHO antagonist mode, calcium flux fluorescence; series mostly up to 61.5 µM; further: nearly all actives have a fitted effect of over 40% in size
Sequence of Muscarinic acetylcholine receptor M1 (Homo sapiens) (P11229 whole entry, looked up): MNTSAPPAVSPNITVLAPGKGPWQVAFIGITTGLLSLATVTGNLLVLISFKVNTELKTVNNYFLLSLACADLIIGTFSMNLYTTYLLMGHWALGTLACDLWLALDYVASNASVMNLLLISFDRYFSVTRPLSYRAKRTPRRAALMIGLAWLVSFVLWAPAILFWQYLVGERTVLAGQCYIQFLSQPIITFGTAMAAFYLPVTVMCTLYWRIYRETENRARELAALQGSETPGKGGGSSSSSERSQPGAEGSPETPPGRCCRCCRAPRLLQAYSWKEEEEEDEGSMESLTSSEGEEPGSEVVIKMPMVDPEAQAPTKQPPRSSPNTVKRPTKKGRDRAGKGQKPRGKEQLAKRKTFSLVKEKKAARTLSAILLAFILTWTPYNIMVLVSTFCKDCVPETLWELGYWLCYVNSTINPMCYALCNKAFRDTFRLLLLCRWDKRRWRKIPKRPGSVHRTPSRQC
Procedure, shortened: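 CHRM1-CHO calcium-flux assay, antagonist mode. Cells were seeded 18 h, dye-loaded 1 h at 37 C and given compound for 5 min at RT, then acetylcholine was added at 50nM. FDSS fluorescence was read 3 min; 15 concentrations, three runs.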

[12] = molecular target: Muscarinic acetylcholine receptor M1 (Homo sapiens) (UniProt P11229); assay: Cholinergic receptor muscarinic 1 (CHRM1) small molecule agonists, cell-based qHTS assay (AID 1963589); conditions: CHRM1-CHO cells, agonist mode, calcium flux fluorescence; series mostly up to 76.8 µM; further: nearly all actives have a fitted effect of over 35% in size
Procedure, shortened: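 Agonist-mode qHTS in CHO cells stably carrying human muscarinic M1. Intracellular calcium is tracked by fluorescence every second after compound transfer; each compound runs at 15 concentrations in three independent runs.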

[13] = cAMP Responsive Elements (CRE) small molecule agonists, cell-based qHTS assay (AID 1963590); conditions: CRE-bla HEK293T, beta-lactamase FRET ratio, 3 h; series mostly up to 92.4 µM
Procedure, shortened: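 Agonist mode qHTS in CRE-bla HEK 293T cells: compounds dosed from DMSO for 3 h at 37 C/5% CO2, followed by LiveBLAzer B/G FRET substrate for 2 h at room temperature.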

[14] = cAMP Responsive Elements (CRE) small molecule antagonists, cell-based qHTS assay (AID 1963591; active means well fitted inhibition curve with a large enough effect in the signal ratio in the repeat runs, not every such curve was filed as active; the % refers to the signal ratio); conditions: CRE-bla HEK293T, beta-lactamase FRET ratio; series mostly up to 92.4 µM
Procedure, shortened: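 Antagonist mode: test compounds are co-incubated with the adenylyl cyclase activator NKH477 (0.25 uM final) on CRE-bla HEK293T cells for 3 h at 37 °C, followed by LiveBLAzer substrate loading.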

[15] = molecular target: Beta-2 adrenergic receptor (Homo sapiens) (UniProt P07550); assay: Adrenergic beta2 receptor (ADRB2) small molecule antagonists, cell-based qHTS assay (AID 1963592); conditions: CHO-ADRB2 cells, isoproterenol-stimulated cAMP HTRF ratio, 0.5 h; series mostly up to 92.4 µM; further: nearly all actives have a fitted effect of over 50% in size
Sequence of Beta-2 adrenergic receptor (Homo sapiens) (P07550 whole entry, looked up): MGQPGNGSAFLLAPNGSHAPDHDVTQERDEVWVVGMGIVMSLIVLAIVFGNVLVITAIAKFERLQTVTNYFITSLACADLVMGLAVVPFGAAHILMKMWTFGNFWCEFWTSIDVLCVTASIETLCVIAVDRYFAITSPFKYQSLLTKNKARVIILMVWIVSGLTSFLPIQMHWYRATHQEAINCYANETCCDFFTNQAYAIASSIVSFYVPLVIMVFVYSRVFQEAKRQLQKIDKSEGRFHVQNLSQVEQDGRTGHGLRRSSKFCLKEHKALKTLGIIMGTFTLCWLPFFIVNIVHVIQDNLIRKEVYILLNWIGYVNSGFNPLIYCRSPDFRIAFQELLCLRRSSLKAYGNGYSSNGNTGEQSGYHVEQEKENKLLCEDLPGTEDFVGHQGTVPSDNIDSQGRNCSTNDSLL
Procedure, shortened: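 Cells (CHO, stable ADRB2 overexpression) incubated 18-20hr at 37C; compounds added from DMSO; agonist mix (1nM isoproterenol, 100uM IBMX, 25uM Ro-20-1724) added; 0.5hr RT; d2-cAMP and anti-cAMP-cryptate added; 1hr RT; 665/615 nm read.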

[16] = molecular target: D(2) dopamine receptor (Homo sapiens) (UniProt P14416); assay: Dopamine D2 receptor (DRD2) small molecule agonists, cell-based qHTS assay (AID 1963594); conditions: HEK293-DRD2 cAMP HTRF, agonist mode, 30 min; series mostly up to 92.4 µM; further: nearly all actives have a fitted effect of over 35% in size
Sequence of D(2) dopamine receptor (Homo sapiens) (P14416 whole entry, looked up): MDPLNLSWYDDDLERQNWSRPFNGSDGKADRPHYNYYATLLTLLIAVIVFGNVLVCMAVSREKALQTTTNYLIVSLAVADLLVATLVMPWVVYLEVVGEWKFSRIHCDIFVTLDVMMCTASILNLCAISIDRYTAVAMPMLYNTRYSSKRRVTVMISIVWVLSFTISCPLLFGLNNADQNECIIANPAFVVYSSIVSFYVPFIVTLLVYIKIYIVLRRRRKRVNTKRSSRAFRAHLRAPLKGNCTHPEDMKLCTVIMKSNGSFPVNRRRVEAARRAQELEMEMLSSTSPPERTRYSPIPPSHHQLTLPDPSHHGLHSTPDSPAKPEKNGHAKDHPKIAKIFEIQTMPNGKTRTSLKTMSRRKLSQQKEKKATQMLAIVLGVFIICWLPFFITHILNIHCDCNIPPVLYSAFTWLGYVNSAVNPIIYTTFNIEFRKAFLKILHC
Procedure, shortened: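 HEK293 cells stably expressing human DRD2, pre-treated with PDE inhibitor Ro20-1724 (0.1 mM final) and compound 10 min at room temperature, then stimulated with NKH477 (200nM […]) for 30 min. cAMP read by HTRF (665/620 nm).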

[17] = molecular target: D(2) dopamine receptor (Homo sapiens) (UniProt P14416); assay: Dopamine D2 receptor (DRD2) small molecule antagonists, cell-based qHTS assay (AID 1963595; active means well fitted inhibition curve with a large enough effect in the signal ratio in the repeat runs, with a control signal flat; the % refers to the signal ratio); conditions: HEK293-DRD2 cAMP HTRF antagonist mode; series mostly up to 92.4 µM
Procedure, shortened: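 HTRF cAMP read-out at 665 and 620 nm emission (340 nm excitation). Antagonist mode: compounds were tested against 12 nM quinpirole in DRD2-HEK293 cells, with 200 nM NKH477 raising cAMP and 0.1 mM Ro20-1724 blocking its breakdown.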

[18] = molecular target: Beta-2 adrenergic receptor (Homo sapiens) (UniProt P07550); assay: Adrenergic beta2 receptor (ADRB2) small molecule agonists, cell-based qHTS assay (AID 1963593); conditions: CHO-ADRB2 cells, cAMP HTRF, 30 min; series mostly up to 92.4 µM;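 further: CHO cells stably overexpressing human ADRB2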
Procedure, shortened: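 CHO cells stably over-expressing ADRB2 were plated overnight at 37C, then dosed with compounds plus a stimulation mix containing 100uM IBMX and 25uM Ro-20-1724 for 0.5hr at room temperature. cAMP was measured by HTRF competition, 1hr.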

[19] = p53 small molecule agonists, cell-based qHTS assay with rat liver microsomes (AID 1963578); conditions: HCT-116 p53RE-bla, beta-lactamase ratio, 16 h; series mostly up to 66 µM
Procedure, shortened: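 Quantitative HTS of the Tox21 10K library: p53RE-bla cells, rat liver microsomes plus NADPH at 0.5 mg/mL final each, 16 h at 37 C, beta-lactamase fluorescence detection.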

[20] = p53 small molecule agonists, cell-based qHTS assay with human liver microsomes: qHTS cell viability counter screen (AID 1963579); conditions: p53RE-bla HCT-116 viability, ATP luminescence, 16 h, HLM; series mostly up to 66 µM; further: nearly all actives have a fitted effect of over 45% in size
Procedure, shortened: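 Viability of p53RE-bla cells is measured as CellTiter-Glo luminescence following a 16 h, 37 C incubation with compound, liver microsomes from human donors and NADPH.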

SMILES	Potency [1]	Potency [2]	Potency [3]	Potency [4]	Potency [5]	Potency [6]	Potency [7]	Potency [8]	Potency [9]	Potency [10]	Potency [11]	Potency [12]	Potency [13]	Potency [14]	Potency [15]	Potency [16]	Potency [17]	Potency [18]	Potency [19]	Potency [20]
C=CCc1ccccc1O	inactive	inactive	inactive	inactive	inactive	inactive	inactive	inactive	inactive	inactive	inactive	inactive	inactive	inactive	inactive	inactive	inactive			
C[C@]12CCC(=O)C=C1CC[C@@H]1[C@@H]2CC[C@]2(C)C(=O)CC[C@@H]12	inactive	inactive	inactive	inactive	inactive	inactive	inactive	inactive	inactive	inactive		inactive			inactive	inactive	inactive	inactive		
CCCCCCCCCCCCBr	inactive	inactive	inactive	inactive	inactive	inactive	inactive	inactive	inactive	inactive	inactive		inactive	inactive	inactive	inactive	inactive	inactive	inactive	inactive
NC(=O)CCl	inactive	61.1 µM (active)	inactive	inactive	inactive	inactive	inactive	inactive	inactive		inactive	inactive	inactive	inactive	inactive	inactive	inactive		inactive	inactive
CN1CC[C@]23c4c5ccc(O)c4O[C@H]2[C@@H](O)CC[C@H]3[C@H]1C5	inactive	inactive	inactive	inactive	inactive	inactive	inactive	inactive		inactive		inactive	inactive	inactive	inactive	inactive	inactive	inactive	inactive	inactive
COc1ccc(N)cc1	inactive	inactive and 68 µM (active)	inactive	inactive	inactive	inactive	inactive	inactive	inactive	inactive	inactive	inactive	inactive	inactive	inactive	inactive	inactive		inactive	inactive
CN(C)c1ccc(N(C)C)cc1	inactive	54.6 µM (active)	inactive	inactive	inactive	inactive	365 nM (active)	inactive	inactive	inactive	inactive	inactive	inactive						inactive	inactive
